# The full ranking holds about 2,900 compounds; the median of “NF-kB SEAP reporter activity, fold change vs agonist alone” is about 0.99, and the highest 2% start at about 2.6. The list comes from a sample in which the highest values are over-represented; it also holds similar structures and randomly drawn compounds.
# Legend:
# RAW-Dual [1] = assay: NF-kB SEAP reporter activity, fold change vs agonist alone; higher = enhanced NF-kB activity; details: cytotoxicity flag (confluency mask): not cytotoxic
# How it was run: (§1)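 Library stock was pin-tooled at 50 nL into 384-well plates of RAW-Dual macrophages (50,000 cells/well, DMEM), followed 1 h later by a PRR agonist, and the cells were kept at 37 °C, 5% CO2. Supernatant collected after 20 hours was read for IRF by QuantiLuc luminescence and for NF-κB by QuantiBlue absorbance at 620 nm. Reporter activity is fold change over agonist-alone wells, and a well counted as cytotoxic when its IncuCyte confluency was below 70% of agonist controls in both mask sets.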
# RAW-Dual [2] = assay: NF-kB SEAP reporter activity, fold change vs agonist alone; cytotoxicity flag (confluency mask): not cytotoxic; higher = enhanced NF-kB activity
# How it was run: as §1
# [3] = library stock concentration (final ~1000-fold dilution): 10 mM, agonist: Imiquimod (TLR7) […]
# [4] = library stock concentration (final ~1000-fold dilution): 10 mM, agonist: MPLA (TLR4) […]
# [5] = agonist: ODN 1826 (TLR9) 0.5 ug/mL
# [6] = agonist: Pam2CSK4 (TLR2/6) 0.1 ug/mL
# [7] = agonist: Pam3CSK4 (TLR2/1) 0.1 ug/mL
smiles,measurement,setting,value
CN(C/C=C/C#CC(C)(C)C)Cc1cccc2ccccc12.Cl,NF-kB SEAP reporter activity,RAW-Dual [1]; [3],1.56
same,NF-kB SEAP reporter activity,RAW-Dual [1]; [4],2.08
CN(C/C=C/C#CC(C)(C)C)Cc1cccc2ccccc12,NF-kB SEAP reporter activity,RAW-Dual [1]; [3],1.6
same,NF-kB SEAP reporter activity,RAW-Dual [1]; [4],2.02
CN(C/C=C/C#CC(C)(C)C)Cc1cccc2ccccc12 (library stock concentration (final ~1000-fold dilution): 10 mM),NF-kB SEAP reporter activity,RAW-Dual [2]; agonist: LPS (TLR4) 0.1 ug/mL,4.26
same,NF-kB SEAP reporter activity,RAW-Dual [2]; [5],0.849
same,NF-kB SEAP reporter activity,RAW-Dual [2]; [6],0.95
same,NF-kB SEAP reporter activity,RAW-Dual [2]; [7],1.44
CN(C/C=C/C#CC(C)(C)C)Cc1cccc2ccccc12.Cl (library stock concentration (final ~1000-fold dilution): 10 mM),NF-kB SEAP reporter activity,RAW-Dual [2]; agonist: LPS (TLR4) 0.1 ug/mL,3.51
same,NF-kB SEAP reporter activity,RAW-Dual [2]; [5],0.849
same,NF-kB SEAP reporter activity,RAW-Dual [2]; [6],0.948
same,NF-kB SEAP reporter activity,RAW-Dual [2]; [7],1.3
COc1cc2c(cc1OC)CN(C(=O)/C=C/c1c(-c3ccccc3)n(C)c3ncccc13)CC2.Cl,NF-kB SEAP reporter activity,RAW-Dual [1]; [3],1
same,NF-kB SEAP reporter activity,RAW-Dual [1]; [4],1.02
COc1cc2c(cc1OC)CN(C(=O)/C=C/c1c(-c3ccccc3)n(C)c3ncccc13)CC2.Cl (library stock concentration (final ~1000-fold dilution): 10 mM),NF-kB SEAP reporter activity,RAW-Dual [2]; agonist: LPS (TLR4) 0.1 ug/mL,1.15
same,NF-kB SEAP reporter activity,RAW-Dual [2]; [5],1.14
same,NF-kB SEAP reporter activity,RAW-Dual [2]; [6],1.15
same,NF-kB SEAP reporter activity,RAW-Dual [2]; [7],1.18
CNC1CN(c2ccc3c(=O)c(C(=O)O)cn(-c4nccs4)c3n2)CC1OC.Cl (stereo not given),NF-kB SEAP reporter activity,"RAW-Dual [1]; library stock concentration (final ~1000-fold dilution): 2 mM, agonist: Imiquimod (TLR7) […]",1.12
same,NF-kB SEAP reporter activity,"RAW-Dual [1]; library stock concentration (final ~1000-fold dilution): 2 mM, agonist: MPLA (TLR4) […]",0.968
CNC1CN(c2ccc3c(=O)c(C(=O)O)cn(-c4nccs4)c3n2)CC1OC.Cl (stereo not given) (library stock concentration (final ~1000-fold dilution): 2 mM),NF-kB SEAP reporter activity,RAW-Dual [2]; agonist: LPS (TLR4) 0.1 ug/mL,1.11
same,NF-kB SEAP reporter activity,RAW-Dual [2]; [5],1.56
same,NF-kB SEAP reporter activity,RAW-Dual [2]; [6],1.32
same,NF-kB SEAP reporter activity,RAW-Dual [2]; [7],1.18
Br.CN(C)CCCC1(c2ccc(F)cc2)OCc2cc(C#N)ccc21 (stereo not given),NF-kB SEAP reporter activity,RAW-Dual [1]; [4],1.01
Br.CN(C)CCCC1(c2ccc(F)cc2)OCc2cc(C#N)ccc21 (stereo not given) (library stock concentration (final ~1000-fold dilution): 10 mM),NF-kB SEAP reporter activity,RAW-Dual [2]; agonist: LPS (TLR4) 0.1 ug/mL,1.15
same,NF-kB SEAP reporter activity,RAW-Dual [2]; [5],0.889
same,NF-kB SEAP reporter activity,RAW-Dual [2]; [6],0.786
same,NF-kB SEAP reporter activity,RAW-Dual [2]; [7],0.857
CCOc1cc(C(CS(C)(=O)=O)N2C(=O)c3cccc(NC(C)=O)c3C2=O)ccc1OC (stereo not given) (library stock concentration (final ~1000-fold dilution): 10 mM),NF-kB SEAP reporter activity,RAW-Dual [2]; agonist: LPS (TLR4) 0.1 ug/mL,1.59
same,NF-kB SEAP reporter activity,RAW-Dual [2]; [5],1.87
same,NF-kB SEAP reporter activity,RAW-Dual [2]; [6],1.47
same,NF-kB SEAP reporter activity,RAW-Dual [2]; [7],1.72
CCOc1cc(C(CS(C)(=O)=O)N2C(=O)c3cccc(NC(C)=O)c3C2=O)ccc1OC (stereo not given),NF-kB SEAP reporter activity,RAW-Dual [1]; [3],1.12
same,NF-kB SEAP reporter activity,RAW-Dual [1]; [4],1.26
N=C(N)NCCCC(N)C(=O)NCC(=O)NC(CC(=O)O)C(=O)O (stereo not given),NF-kB SEAP reporter activity,"RAW-Dual [1]; library stock concentration (final ~1000-fold dilution): 10 mM water, agonist: Imiquimod (TLR7) […]",0.924
same,NF-kB SEAP reporter activity,"RAW-Dual [1]; library stock concentration (final ~1000-fold dilution): 10 mM water, agonist: MPLA (TLR4) […]",1.06
N=C(N)NCCCC(N)C(=O)NCC(=O)NC(CC(=O)O)C(=O)O (stereo not given) (library stock concentration (final ~1000-fold dilution): 10 mM water),NF-kB SEAP reporter activity,RAW-Dual [2]; agonist: LPS (TLR4) 0.1 ug/mL,1.41
same,NF-kB SEAP reporter activity,RAW-Dual [2]; [5],1.14
same,NF-kB SEAP reporter activity,RAW-Dual [2]; [6],1.2
same,NF-kB SEAP reporter activity,RAW-Dual [2]; [7],0.993
[O-][n+]1cccc(-c2nc3c(Cl)cccc3cc2C(Nc2ncnc3cccnc23)C(F)(F)F)c1 (stereo not given) (library stock concentration (final ~1000-fold dilution): 10 mM),NF-kB SEAP reporter activity,RAW-Dual [2]; agonist: LPS (TLR4) 0.1 ug/mL,2.33
same,NF-kB SEAP reporter activity,RAW-Dual [2]; [5],1.3
same,NF-kB SEAP reporter activity,RAW-Dual [2]; [6],0.992
same,NF-kB SEAP reporter activity,RAW-Dual [2]; [7],1.38
[O-][n+]1cccc(-c2nc3c(Cl)cccc3cc2C(Nc2ncnc3cccnc23)C(F)(F)F)c1 (stereo not given),NF-kB SEAP reporter activity,RAW-Dual [1]; [3],0.648
same,NF-kB SEAP reporter activity,RAW-Dual [1]; [4],1.56
CC(C)=CC(C)C[C@](C)(O[C@@H]1O[C@H](CO)[C@@H](O)[C@H](O)[C@H]1O)[C@H]1CC[C@]2(C)C3CCC4C(C)(C)C(O[C@@H]5O[C@H](CO)[C@@H](O)[C@H](O)[C@H]5O[C@@H]5O[C@H](CO)[C@@H](O)[C@H](O)[C@H]5O)CC[C@]4(C)C3C[C@H](O)[C@@H]12 (stereo not given in full) (library stock concentration (final ~1000-fold dilution): 10 mM),NF-kB SEAP reporter activity,RAW-Dual [2]; agonist: LPS (TLR4) 0.1 ug/mL,1.18
same,NF-kB SEAP reporter activity,RAW-Dual [2]; [5],1.06
same,NF-kB SEAP reporter activity,RAW-Dual [2]; [6],1.04
same,NF-kB SEAP reporter activity,RAW-Dual [2]; [7],1.04
CC(C)=CC(C)C[C@](C)(O[C@@H]1O[C@H](CO)[C@@H](O)[C@H](O)[C@H]1O)[C@H]1CC[C@]2(C)C3CCC4C(C)(C)C(O[C@@H]5O[C@H](CO)[C@@H](O)[C@H](O)[C@H]5O[C@@H]5O[C@H](CO)[C@@H](O)[C@H](O)[C@H]5O)CC[C@]4(C)C3C[C@H](O)[C@@H]12 (stereo not given in full),NF-kB SEAP reporter activity,RAW-Dual [1]; [3],0.936
same,NF-kB SEAP reporter activity,RAW-Dual [1]; [4],1.05
COc1cc(CCC(=O)CC(O)CCc2ccc(O)c(OC)c2)ccc1O (stereo not given) (library stock concentration (final ~1000-fold dilution): 10 mM),NF-kB SEAP reporter activity,RAW-Dual [2]; agonist: LPS (TLR4) 0.1 ug/mL,1.4
same,NF-kB SEAP reporter activity,RAW-Dual [2]; [5],1.07
same,NF-kB SEAP reporter activity,RAW-Dual [2]; [6],0.979
same,NF-kB SEAP reporter activity,RAW-Dual [2]; [7],1.25
COc1cc(CCC(=O)CC(O)CCc2ccc(O)c(OC)c2)ccc1O (stereo not given),NF-kB SEAP reporter activity,RAW-Dual [1]; [3],1.04
same,NF-kB SEAP reporter activity,RAW-Dual [1]; [4],1.1
COC(=O)C1=C(C)NC(C)=C(C(=O)OC2CCCN(Cc3ccccc3)C2)C1c1cccc([N+](=O)[O-])c1.Cl (stereo not given) (library stock concentration (final ~1000-fold dilution): 10 mM),NF-kB SEAP reporter activity,RAW-Dual [2]; agonist: LPS (TLR4) 0.1 ug/mL,1.22
same,NF-kB SEAP reporter activity,RAW-Dual [2]; [5],0.381
same,NF-kB SEAP reporter activity,RAW-Dual [2]; [6],0.365
same,NF-kB SEAP reporter activity,RAW-Dual [2]; [7],0.368
COC(=O)C1=C(C)NC(C)=C(C(=O)OC2CCCN(Cc3ccccc3)C2)C1c1cccc([N+](=O)[O-])c1.Cl (stereo not given),NF-kB SEAP reporter activity,RAW-Dual [1]; [3],0.718
same,NF-kB SEAP reporter activity,RAW-Dual [1]; [4],0.978
CN(C)CCOc1ccc(-c2nc(-c3ccncc3)c(-c3ccc4c(c3)CC/C4=N\O)[nH]2)cc1,NF-kB SEAP reporter activity,RAW-Dual [1]; [3],0.946
same,NF-kB SEAP reporter activity,RAW-Dual [1]; [4],1.02
CN(C)CCOc1ccc(-c2nc(-c3ccncc3)c(-c3ccc4c(c3)CC/C4=N\O)[nH]2)cc1 (library stock concentration (final ~1000-fold dilution): 10 mM),NF-kB SEAP reporter activity,RAW-Dual [2]; agonist: LPS (TLR4) 0.1 ug/mL,5
same,NF-kB SEAP reporter activity,RAW-Dual [2]; [5],0.964
same,NF-kB SEAP reporter activity,RAW-Dual [2]; [6],1.49
same,NF-kB SEAP reporter activity,RAW-Dual [2]; [7],0.882
OCCn1cc(-c2ccc3c(c2)CC/C3=N\O)c(-c2ccncc2)n1 (library stock concentration (final ~1000-fold dilution): 10 mM),NF-kB SEAP reporter activity,RAW-Dual [2]; agonist: LPS (TLR4) 0.1 ug/mL,2.47
same,NF-kB SEAP reporter activity,RAW-Dual [2]; [5],1.5
same,NF-kB SEAP reporter activity,RAW-Dual [2]; [6],1.34
same,NF-kB SEAP reporter activity,RAW-Dual [2]; [7],2.22

# Reference: the supplement of paper PMC10037445
